Consider 23 compounds from PubChem BioAssay AID463173 (ICCB-Longwood Screening Facility, Harvard Medical School, 2010).

Among all 52,000 compounds or so, about 4,300 (8.3%) were called active. The full list was thinned out, with actives kept by preference. Unmarked numbers belong to inactive results. No stated cut-off is given here; in the data, active means survival mostly below about 52% (no sharp cut-off); inactive means mostly above about 56%.

The test system of the test is DeltatarO mutant. Put plainly: growth inhibition of S. aureus wild type versus tarO mutant, primary screen, teichoic acid synthesis inhibitors, RN4220, OD600 (AID 463173). The conditions noted are these: OD600, 18 h, hits give low values, screened at 18.75 µg/mL (by protocol).
Regarding `C=CCN(CC=C)C(=O)COc1ccc(Cl)cc1Cl`, the survival is 73%.

Consider `COc1ccc(-n2c3c(cc(-c4nc(-c5ccc(Cl)cc5)cs4)c2=O)C(=O)CC(C)(C)C3)cc1`, for which the survival was 140%.

Take `CCN(C(=O)c1cn(CC)c(=O)c2cc(OC)c(OC)cc12)c1ccc(C)c(C)c1`: the survival is 169%.

Turning to `O=C(NCc1ccccc1)c1ccc(Cn2c(=O)c3cccn3c3cccnc32)cc1`, the survival is 108%.

Turning to `COc1ccc(-c2nc3ccccc3o2)cc1NC(=O)c1cccc2c(Cl)cccc12`, the survival was 52%.

Regarding `COc1ccc(N2CC(NC(=O)C(c3ccccc3)c3ccccc3)CC2=O)cc1OC` (stereo not drawn), the survival was 90%.

With `O=C(Nc1ccc2c(c1)N(C1CCCC1)C(=O)c1ccccc1S2)c1ccc(F)cc1`, the survival is 66%.

Take `COc1ccc(-n2nc3c(N4CCCC(C(=O)NCc5ccccc5C)C4)nnc(C)c3c2C)cc1` (stereo not drawn): the survival was 90%.

For `COc1ccc(Br)cc1CNC(=O)c1cc(=O)[nH]c2ccc(S(=O)(=O)N3CCCCC3C)cc12` (stereo not drawn), the survival was 82%.

Consider `COc1cc(C(=O)NCC(c2cccs2)S(=O)(=O)c2ccc(F)cc2)cc(OC)c1OC` (stereo not drawn), for which the survival was 104%.

For the compound `CN(C)c1ccc(C(CNS(=O)(=O)c2ccc(Br)cc2)N2CCOCC2)cc1` (stereo not drawn), the survival was 74%.

Regarding `CCOC(=O)Cc1ccc(NC(=O)NCc2cccn2Cc2ccccc2)cc1`, the survival is -4% (active).

For the compound `COCCNc1oc(-c2ccccc2)nc1S(=O)(=O)c1ccc(Br)cc1`, the survival was 79%.

Regarding `Cc1ccc2nc(-c3ccccc3F)c(Nc3ccc(Cl)cc3)n2c1`, the survival was 16%.

Consider `COc1ccc(-c2nc3n(c2NC(C)(C)C)CCN(C(=O)Cc2ccccc2F)C3)cc1`, for which the survival was 88%.

As to `Cc1[nH]n(-c2ccc(Cl)cc2)c(=O)c1C(=O)c1ccccc1`, the survival was 40% (active).

Take `COc1ccc(NC(=O)c2c(NC(=O)C(F)(F)F)sc3c2CCCCC3)cc1`: the survival is 2% (active).

In the case of `COc1ccc(CN(C(=O)Cc2coc3ccc(C)cc23)C2CCS(=O)(=O)C2)cc1` (stereo not drawn), the survival was 67%.

With `O=S(=O)(NCc1ccccc1)c1ccc(-c2cnc(C3CC3)o2)cc1`, the survival was 71%.

With `Cc1cc(C)c(NC(=O)Cn2cnc3c(oc4ccccc43)c2=O)c(C)c1`, the survival was 69%.

Take `Cc1cccc(C(c2sc3nc(-c4ccco4)nn3c2O)N2CCN(c3ccccc3F)CC2)c1` (stereo not drawn): the survival is 67%.

Turning to `O=C(CNS(=O)(=O)c1cccs1)N1CCN(c2cccc(C(F)(F)F)c2)CC1`, the survival is 83%.

`CC(C)Oc1ccc(C(=O)N2CCN(CCc3ccccn3)CC2)cc1`: the survival was 68%.
